# The campaign covered roughly 54,000 compounds. About 120 (0.22%) were called active. Where a call stands in place of a potency, no number is given. About 8% were inconclusive and are not listed. This is one part of a sample in which actives are shown more often than they occur. Unmarked numbers belong to inactive results. Calls follow the shape of the dose curve; as a rule, active = well fitted inhibition curve with a large enough effect; inconclusive = small, poorly fitted or top-dose-only effect, or effect the other way; inactive = flat fitted curve, though single readings scatter.
# Biological target: Fumarate hydratase, mitochondrial (Homo sapiens) (UniProt P07954)
# Assay: Identification of activators of human fumarate hydratase by quantitative high-throughput screening; also: the screen sought activators but most active calls are inhibition curves; nearly all actives have a fitted effect of over 45% in size
# Conditions: FH coupled MDH/diaphorase resazurin fluorescence, 15 min; series mostly up to 79.9 µM
# Excerpt: Fumarate hydratase (FH) is a metabolic enzyme that is part of the Krebs-cycle, and reversibly catalyzes the hydration of fumarate to malate. Mutations of the FH gene have been associated with fumarate hydratase deficiency (FHD), hereditary leiomyomatosis, renal cell cancer (HLRCC), and other diseases. Currently there are no high-quality small molecule probes for studying human fumarate hydratase. To address this, we developed a quantitative high throughput screening (qHTS) FH assay and screened a total of 57,037 compounds in dose-response. While no inhibitors of FH were confirmed, a series of phenyl-pyrrolo-pyrimidine-diones (12 compounds) were identified as activators of human fumarate hydratase. […] The binding of two compounds from the series to human fumarate hydratase was confirmed by microscale thermophoresis. The low hit rate in this screening campaign confirmed that FH is a "tough target" to modulate, and the small molecule activators of human fumarate hydratase reported here may serve as a starting point for further optimization and development into cellular probes of human FH and potential drug candidates.
# For primary high-throughput screen, 3 ul of FH solution (containing 13.33nM human fumarate hydratase, 13.33IU/ml malic dehydrogenase, 0.2mM NAD, 0.067mg/ml diaphorase and 0.067mM resazurin in the assay buffer (50 mM Tris pH 8.0, 5 mM MgCl2, 0.01% Brij 3) was dispensed into each well in a black solid bottom 1536-well assay plate (Greiner Bio-One) using a BioRAPTR FRD dispenser (Beckman Coulter, Brea, CA). A 1536-well pintool dispenser outfitted with 20 nl pins (Wako Automation, San Diego, CA) was used to transfer 20 nL of DMSO-solubilized compound (Cherrypick plates) to each 1536-well assay plate. Each compound was screened at five concentrations: 15 nM, 151 nM, 1.5 uM, 15.4 uM, 76.9 uM. Following compound transfer, plates were incubated in room temperature for 10 minutes. 1 uL of substrate solution containing fumaric acid (160 uM) was dispensed via BioRAPTR FRD to initiate the reaction. Plates were immediately transferred to a ViewLux microplate imager (PerkinElmer, Waltham, MA), and any resulting resorufin fluorescence was measured (exitation/emission, 525/598 nm) at 0 and 15 minutes. The exposure time is 1 second. Fluorescence from each well was normalized using enzyme-free and DMSO-treated control wells on each plate, and changes in fluorescence (delta RFU) were calculated using the difference in fluorescent signal for each well at 15 minutes versus 0 minutes.
# Potency is read from the fitted curve at half-maximal effect.
# Fumarate hydratase, mitochondrial (Homo sapiens), sequence (P07954 whole entry, looked up): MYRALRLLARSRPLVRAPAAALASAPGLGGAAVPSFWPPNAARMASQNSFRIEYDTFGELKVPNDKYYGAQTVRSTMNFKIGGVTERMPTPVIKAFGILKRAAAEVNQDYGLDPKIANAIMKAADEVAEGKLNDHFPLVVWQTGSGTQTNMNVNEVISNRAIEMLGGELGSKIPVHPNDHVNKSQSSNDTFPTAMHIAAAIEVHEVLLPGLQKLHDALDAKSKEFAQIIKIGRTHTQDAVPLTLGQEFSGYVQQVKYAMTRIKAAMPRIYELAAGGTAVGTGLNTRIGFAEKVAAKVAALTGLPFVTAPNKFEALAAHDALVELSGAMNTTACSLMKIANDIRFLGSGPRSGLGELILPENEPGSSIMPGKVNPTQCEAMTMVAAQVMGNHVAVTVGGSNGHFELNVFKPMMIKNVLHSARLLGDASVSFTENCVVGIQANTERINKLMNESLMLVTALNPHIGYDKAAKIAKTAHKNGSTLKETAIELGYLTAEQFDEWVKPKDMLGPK
SMILES,"activity change, negative = inhibition",Potency
COc1ccccc1-n1c(SCC(=O)Nc2nc3ccc(C)cc3s2)nc2c(c1=O)SCC2,inactive,
COc1cccc(C(=O)c2sc3nc(-c4ccccc4)cc(C(F)(F)F)c3c2N)c1,inactive,
CC(=O)OC1CCC2(C)C(CCC3(C)C2CC=C2C4CC(C)(C)CCC4(C)CCC23C)C1(C)C(=O)O (stereo not drawn),inactive,
O=C(CSCc1cnn(-c2ccccc2)c1-n1cccc1)NCc1ccccc1Br,inactive,
[N-]=[N+]=N[C@]1(CO)O[C@@H](n2ccc(N)nc2=O)[C@@H](O)[C@@H]1O,inactive,
CCOc1ccc(CC(=O)NCCc2csc3nc(-c4ccccc4F)nn23)cc1,inactive,
CCC(COC)n1nnc2c(Nc3ccc(OC)cc3C)nc(C)cc21 (stereo not drawn),inactive,
CC(CCC1(O)OC2CC3C4CC=C5C[C@@H](O[C@@H]6O[C@H](CO)[C@@H](O[C@@H]7O[C@@H](C)[C@H](O)[C@@H](O)[C@H]7O)[C@H](O)[C@H]6O[C@@H]6O[C@@H](C)[C@H](O)[C@@H](O)[C@H]6O)CC[C@]5(C)C4CC[C@]3(C)[C@@]2(O)[C@@H]1C)CO[C@@H]1O[C@H](CO)[C@@H](O)[C@H](O)[C@H]1O (stereo partly drawn),inactive,
Cc1cc2nn(-c3ccc(Cl)cc3)nc2cc1NC(=O)C(C)C,inactive,
COc1cccc(N=C2SC(C(=O)Nc3cccc(Cl)c3)CC(=O)N2C)c1 (stereo not drawn),inactive,
CCc1cc2c(cc(C(=O)OC)n2Cc2nc(-c3ccc(C)cc3)oc2C)s1,inactive,
CCCN(CCC)CCCNC(=O)Cn1ncc2c3ccccc3n(Cc3ccccc3)c2c1=O,inactive,
Cc1cc(NC(=O)CSc2ncc(C(=O)Nc3ccc(Cl)cc3)c(=O)n2C)no1,inactive,
Cc1cc2ccccc2n1CCNC(=O)c1ccc(F)cc1,inactive,
COc1ccc(Cn2ccnc2SCC(=O)Nc2ccc3c(c2)OCO3)cc1,inactive,
CCC/C=C/C(=O)O[C@H]1CC(C)(C)CC2[C@]13[C@H](O)O[C@@]21CCC2[C@@]4(C)CC[C@H](O[C@@H]5O[C@H](C(=O)O)[C@@H](O)[C@H](O[C@@H]6O[C@H](CO)[C@H](O)[C@H](O)[C@H]6O[C@@H]6O[C@@H](C)[C@H](O)[C@@H](O)[C@H]6O[C@@H]6OC[C@](O)(CO)[C@H]6O)[C@H]5O[C@@H]5O[C@H](CO)[C@H](O)[C@H](O)[C@H]5O)C(C)(C)C4CC[C@@]2(C)[C@]1(C)C[C@H]3OC(C)=O (stereo partly drawn),27.8% [at 13.5 µM],
Cc1cccc(N2CCN(c3c(CN4CCCC4)c(=O)oc4ccccc34)CC2)c1C,inactive,
CCCOc1cccc(C(=O)Nc2cccc(NC(=O)c3ccc(C(C)(C)C)cc3)c2)c1,inactive,
Cc1ccc2nc(COc3cccc(NC(=O)c4ccccc4Cl)c3)cc(=O)n2c1,inactive,
COc1ccc(CCNc2ncnc3c2cnn3-c2ccc(C)cc2)cc1,inactive,
N#CSc1cc(SC#N)c(N)nc1N,inactive,
COC(=O)c1cc(Cl)c(NC(C)=O)cc1OC,inactive,
CCOC(=O)c1cc(OC(=O)c2ccccc2Cl)n(-c2ccccc2)n1,inactive,
CC[C@H](C)[C@H](NC(=O)[C@H]([C@@H](C)CC)N(C)C(C)=O)C(=O)N[C@H](C(=O)N[C@@H](CC(C)C)C(=O)[C@@]1(C)CO1)[C@@H](C)O,inactive,
C=C1C2(CCC(=O)OC2(C)C)CC(OC(=O)/C(C)=C/C)C2(C)C13OC14C(=O)OC(C)(C(=O)C12C(=O)OC4C)C3OC(C)=O (stereo not drawn),inactive,

SMILES,"activity change, negative = inhibition",Potency
O=C(Cn1c(=O)n(-c2ccc(F)cc2)c(=O)c2sccc21)Nc1cccc(C(F)(F)F)c1,inactive,
CCOc1ccc(-n2c(SCC(=O)NCc3ccccc3)nc3n[nH]c(C)c3c2=N)cc1,inactive,
Clc1ccc(CSc2nncn3c2cc2occc23)cc1,inactive,
Cn1c(=O)[nH]c(=O)c2c1nc(NCCc1ccccc1)n2Cc1ccc(F)cc1,inactive,
Cc1c(C2=CCN(C(=O)N(C)C(C)C)CC2)nnn1-c1cccnc1F,inactive,
CC(C)(C)OC(=O)N1CCC(c2c(C(=O)NCCc3ccsc3)cnn2-c2ccc(F)cc2F)CC1,inactive,
CCC/C=C/C=C/C1CC(O)C2(O)C(=O)OCC12 (stereo not drawn),inactive,
CCOC(=O)c1[nH]c(C)c(CCC(=O)N2CCN(c3ccccc3)CC2)c1C,inactive,
O=C(OC1CN2CCC1CC2)N1CCc2ccccc2C1c1ccccc1 (stereo not drawn),inactive,
Clc1ccc2ncc(-c3cccc(NC4CCNCC4)n3)n2c1,inactive,
C[C@@H]1C/C=C/C=C\C=C\C=C\[C@H](O[C@@H]2O[C@H](C)[C@@H](O)[C@H](N)[C@@H]2O)C[C@@H]2O[C@](O)(C[C@@H](O)C[C@H]3O[C@@H]3/C=C/C(=O)O1)C[C@H](O)[C@H]2C(=O)O,inactive,
C/C=C(/COC(=O)/C(C)=C/C)C(=O)OC/C=C/c1ccc(OC)cc1,inactive,
CCc1cc2c(cc3c(=O)n(CC(=O)NCCc4ccc(OC)c(OC)c4)ncn32)s1,inactive,
CC1=C(C)C(=O)OC(C(C)C2CCC3C4CC=C5CC(OC6OC(COC7OC(CO)C(O)C(O)C7O)C(O)C(O)C6O)CC(O)C5(C)C4CCC23C)C1 (stereo not drawn),inactive,
CN(C(=O)CSc1nc2ccc(NC(=O)COc3ccccc3)cc2s1)c1ccccc1,inactive,
C[C@H]1COCCN1c1cc(C2(S(=O)(=O)C3CC3)CC2)nc(-c2ccc(NC(=S)NCCO)cc2)n1,inactive,
CCOc1ccccc1CNC(=O)c1ccc(-n2c(C)cc3c2CCC(C)C3)cc1 (stereo not drawn),inactive,
COc1ccc(CCN2C(=O)N(c3cccc(OC)c3)C(=O)C2CC(=O)Nc2ccccc2)cc1 (stereo not drawn),inactive,
Cn1c(SCC(=O)N2CCC[C@H]2C(=O)Nc2ccccc2-c2ccccc2)nc2ccccc21,inactive,
CC(=O)[C@@H]1C[C@H](C(C)(C)O[C@@H]2O[C@H](CO)[C@@H](O)[C@H](O)[C@H]2O)CC[C@@]2(CO)OC(=O)C[C@@H]12,7.44% [at 53.3 µM],
C/C=C/C1=CC2=CC(=O)C(C)(O)C(OC(=O)c3c(C)cc(O)cc3O)C2CO1 (stereo not drawn),inactive,
COC(=O)N1CCC(n2ncc3c(N4CCOCC4)nc(-c4ccc(NC(=O)Nc5ccc(CO)cc5)cc4)nc32)CC1,inactive,
COc1cc(C2c3cc(O)c(OC)cc3CC(CO)C2CO)ccc1O (stereo not drawn),inactive,
C=C1[C@@H](C)[C@H]2[C@H](Cc3c[nH]c4ccccc34)NC(=O)[C@]23C(=O)/C=C/C(=O)[C@H](O)/C(C)=C\[C@@H](C)C/C=C/[C@H]3[C@@H]1O,inactive,
CC(C)C(=O)Nc1nc2c(s1)CC(C(C)(C)C)CC2 (stereo not drawn),inactive,

SMILES,"activity change, negative = inhibition",Potency
CNC(=O)c1ccccc1Nc1nc(Nc2ccc3c(c2OC)CCC[C@@H](N2CCN(CCO)CC2)C3)ncc1Cl,inactive,
CC1(C)CC[C@]2(C(=O)O)CC[C@]3(C)C(=CCC4[C@@]5(C)C[C@H](O)[C@H](O[C@@H]6OC[C@H](O)[C@H](O)[C@H]6O)[C@@](C)(CO)C5CC[C@]43C)[C@@H]2C1 (stereo partly drawn),inactive,
CCOc1ccc(NC(=O)CC2C(=O)N(c3cccc(OC)c3)C(=O)N2C2CCCCC2)cc1 (stereo not drawn),inactive,
Cc1c(O)cc2c(c1O)COC1(O)CCCOC21 (stereo not drawn),inactive,
Cc1cccc(N2CCN(C(=O)Cn3ncc4c5ccccc5n(C)c4c3=O)CC2C)c1 (stereo not drawn),inactive,
COc1ccc(NC(=O)c2ccco2)cc1NC(=O)COc1ccc(C)c(C)c1,inactive,
CC(=O)c1ccc(NC(=O)CCc2nc(-c3ccc(C)cc3)no2)cc1,inactive,
CC(Nc1ncnc2nc[nH]c12)c1cc2cccc(Cl)c2c(=O)n1-c1ccccc1 (stereo not drawn),inactive,
COc1ccc(NC(=O)c2ccc(-c3ccc(C(=N)N)cc3C)cc2)cc1N1CCN(C)CC1,inactive,
CCOc1ccc(CCNC(=O)CN(c2ccc(C)cc2)S(=O)(=O)N(C)C)cc1OCC,inactive,
CC(=O)/C=C/C1(O)C(C)(C)CC(O)CC1(C)O (stereo not drawn),inactive,
CCOc1cccc(CC(=O)N2CCc3c([nH]c4ccccc34)C2c2ccc(F)cc2)c1OCC (stereo not drawn),inactive,
CC1CC2C3CCC4=CC(=O)C=C[C@]4(C)[C@@]3(F)[C@@H](O)C[C@]2(C)[C@@]1(O)C(=O)CO (stereo partly drawn),inactive,
CCOc1ccc(/C=C(\C#N)c2nc3ccccc3c(=O)[nH]2)cc1OC,inactive,
COc1cccc(C(=O)NCc2ccc3c(c2)CCN3C(=O)c2ccncc2)c1,inactive,
CC(=O)/C=C/C1C(C)CC(O[C@@H]2O[C@H](CO)[C@@H](O)[C@H](O)[C@H]2O)CC1(C)C (stereo partly drawn),inactive,
CC1CN(C(=O)N2CCC(C(=O)NCc3ccco3)CC2)c2cc(Cl)ccc2O1 (stereo not drawn),inactive,
CC(CNC(=O)c1nnc(Cc2cccc(F)c2)o1)c1ccccc1 (stereo not drawn),inactive,
COc1ccc(Cl)cc1NC(=O)CSc1nc(=O)[nH]c2c1CCCC2,inactive,
CCOc1cccc2c1N[C@@H](c1ccc(C(=O)O)cc1)[C@H]1CC=C[C@@H]21,,28.2 µM (active)
CC(=O)Nc1c(C)nn(-c2ccccc2)c1N1CCC(C(=O)Nc2cc(Cl)ccc2C)CC1,inactive,
CC1(O)CC(O)C2(O)C=COC(O[C@@H]3O[C@H](CO)[C@@H](O)[C@H](O)[C@H]3O)C12 (stereo partly drawn),inactive,
CN(C)c1cccc(Oc2cnc(Nc3cccc(O)c3)nc2)c1,inactive,

# Reference: PubChem BioAssay AID1347055 (National Center for Advancing Translational Sciences (NCATS), 2019)
